Holding throughout (assay): BK channel mutant inhibitors and activators – cell-based, U2OS BacMam, thallium flux, beta subunits, selectivity assay, profiling panel (AID 1259406);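 also: initial slope of Thallos dye fluorescence rise after thallium is added; log ratio against the mean of 0.3% DMSO vehicle wells on the same plate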
Experiment [1] deals with F380Y. As to conditions: U2OS BacMam BK variants, at 30 µM.
Experiment [2] concerns F380Y/beta1. As to conditions: U2OS BacMam BK variants, at 30 µM.
Experiment [3] concerns F380Y/beta2Delta. As to conditions: U2OS BacMam BK variants, at 30 µM.
Experiment [4] has as its system F380Y/beta4. As to conditions: U2OS BacMam BK variants, at 30 µM.
Experiment [5] addresses Calcium-activated potassium channel subunit alpha-1 (Homo sapiens) + Leucine-rich repeat-containing protein 26 (Homo sapiens) (UniProt Q12791+Q2I0M4). As to conditions: U2OS BacMam BK variants, F380Y/Slo1WT/gamma1, at 30 µM.
The subject of experiment [6] is R275C. To be noted: U2OS BacMam BK variants, at 30 µM.
Experiment [7] deals with R275C/beta1. To be noted: U2OS BacMam BK variants, at 30 µM.
The test system of experiment [8] is R275C/beta2Delta. As to conditions: U2OS BacMam BK variants, at 30 µM.
The subject of experiment [9] is R275C/beta4. To be noted: U2OS BacMam BK variants, at 30 µM.
The test system of experiment [10] is R275C/Slo1WT/beta2. As to conditions: U2OS BacMam BK variants, at 30 µM.

The source of these data is PubChem BioAssay.

A number with no mark means an inactive call. Active and inactive are the calls of the source.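 The calls were made as follows: active = thallium flux through the channel raised or lowered by more than 3 SD from vehicle-only wells, actives on both sides; inactive = the rest.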

Sequence of Calcium-activated potassium channel subunit alpha-1 (Homo sapiens) + Leucine-rich repeat-containing protein 26 (Homo sapiens) (Q2I0M4 whole entry, looked up, one chain of several): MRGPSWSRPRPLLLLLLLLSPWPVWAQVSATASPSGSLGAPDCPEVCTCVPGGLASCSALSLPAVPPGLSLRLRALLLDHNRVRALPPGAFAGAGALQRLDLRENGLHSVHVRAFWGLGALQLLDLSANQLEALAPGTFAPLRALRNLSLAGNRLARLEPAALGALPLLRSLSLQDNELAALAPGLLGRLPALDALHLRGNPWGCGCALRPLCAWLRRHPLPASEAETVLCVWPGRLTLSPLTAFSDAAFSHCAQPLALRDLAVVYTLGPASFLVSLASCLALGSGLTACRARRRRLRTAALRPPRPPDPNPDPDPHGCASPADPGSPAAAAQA

In the case of `Cc1cc(NC(=O)Nc2nc(-c3ccc(C)c(Cl)c3)c(C)s2)c(C(F)(F)F)o1`, the log fold change Tl+ flux in [1] is 0.0531; in experiment [2] it was 0.0378; in [3], 0.0304; in [4], -0.0149; in experiment [5], 0.0333; in [6], 0.0173. The log fold change Tl+ flux in [7] was -0.0274; in experiment [8], 0.015; in experiment [9], 0.0593; in experiment [10] it was 0.0144.

With `O=C(NCc1ccc2c(c1)OCO2)C1CCN(C(=O)OCc2ccccc2)CC1`, the log fold change Tl+ flux in [1] is 0.035; in experiment [2] it was -0.0838 (active); in experiment [3], -0.059; in experiment [4] it was -0.064; in experiment [5] it was 0.019; in [6], 0.0676. Also, the log fold change Tl+ flux was 0.0117 in experiment [7], -0.0269 in experiment [8], -0.0162 in experiment [9] and 0.0194 in [10].

In the case of `Cc1ccc(NC(=S)NCCO)cc1`, the log fold change Tl+ flux in experiment [1] is 0.021; in experiment [2], 0.0481; in experiment [3] it was 0.0272; in experiment [4], -0.0116; in [5], -0.000511; in experiment [6], 0.0409. Moreover, the log fold change Tl+ flux in experiment [7] is -0.0306; in experiment [8], -0.0145; in [9], 0.0201; in [10] it was 0.0248.

For `COc1cc(C(=O)Nc2ccccc2C(=O)NCCc2ccccn2)cc(OC)c1OC`, the log fold change Tl+ flux is 7.8e-05 in experiment [1]; 0.0128 in experiment [2]; 0.0219 in experiment [3]; 0.0635 in [4]; 0.037 in experiment [5]; 0.0306 in experiment [6]. Moreover, the log fold change Tl+ flux is 0.0367 in experiment [7], 0.0116 in experiment [8], -0.0253 in experiment [9] and 0.0509 in experiment [10].

For `CC(=O)OCC(=O)C1(O)C(C)CC2C3CCC4CC(=O)C=CC4(C)C3C(O)CC21C` (stereo not given), the log fold change Tl+ flux in [1] is 0.0723; in experiment [2], -0.0034; in experiment [3], -0.017; in experiment [4] it was 0.0362; in experiment [5], -0.00155; in [6], 0.00844. The log fold change Tl+ flux in experiment [7] is 0.0348; in experiment [8], 0.0375; in experiment [9], 0.0527; in experiment [10] it was 0.00132.

On to `O=S1(=O)CC(N2CCOCC2)c2ccccc21` (stereo not given), for which the log fold change Tl+ flux in experiment [1] was -0.0264; in [2], -0.00462; in experiment [3], 0.0333; in experiment [4], 0.00745; in experiment [5], 0.00701; in experiment [6] it was -0.00299. The log fold change Tl+ flux in [7] was 0.0226; in experiment [8], 0.00722; in experiment [9], 0.00198; in experiment [10], -0.0351.

As to `O=S(=O)(Cc1nc(C=Cc2cc(C(F)(F)F)cc(C(F)(F)F)c2)no1)c1ccc(Cl)cc1`, the log fold change Tl+ flux is -0.0307 in experiment [1]; 0.0685 in experiment [2]; 0.000486 in experiment [3]; -0.0134 in experiment [4]; 0.00425 in experiment [5]; 0.0144 in [6]. In addition, the log fold change Tl+ flux is 0.0543 in experiment [7], 0.0281 in [8], -0.0177 in [9] and 0.00318 in experiment [10].

Turning to `CC1(C)CC(=O)N(c2cc(Cl)cc(Cl)c2)C(=O)C1`, the log fold change Tl+ flux is 0.0251 in experiment [1]; 0.0345 in experiment [2]; 0.0195 in experiment [3]; -0.021 in experiment [4]; -0.00455 in [5]; -0.0193 in experiment [6]. Moreover, the log fold change Tl+ flux in [7] is 0.025; in [8], 0.032; in experiment [9], -0.0103; in [10], -0.0488.

Take `FC(F)(F)c1cc(C=Cc2noc(-c3ccc(CN4CCCC4)cc3)n2)cc(C(F)(F)F)c1`: the log fold change Tl+ flux is -0.0963 in experiment [1]; 0.0303 in experiment [2]; -0.0239 in experiment [3]; -0.0108 in experiment [4]; 0.0236 in [5]; -0.0044 in [6]. Moreover, the log fold change Tl+ flux in experiment [7] is 0.00631; in experiment [8], -0.0502; in [9], -0.00136; in experiment [10], -0.00667.

Turning to `Cc1noc(C)c1C(=O)Sc1nccc(C(F)(F)F)n1`, the log fold change Tl+ flux in [1] is -0.0193; in experiment [2] it was 0.00713; in experiment [3], -0.00114; in experiment [4], 0.0508; in experiment [5], -0.00072; in experiment [6] it was 0.00122. The log fold change Tl+ flux in experiment [7] was 0.0433; in experiment [8], -0.013; in experiment [9], 0.0297; in [10], -0.0512.

Turning to `Cc1cc(-c2nn(C)c(=O)c3ccccc23)cc(C)c1O`, the log fold change Tl+ flux in experiment [1] is 0.00104; in experiment [2], 0.0146; in experiment [3], 0.00813; in experiment [4], -0.0513; in experiment [5], -0.0365; in experiment [6] it was 0.0132. Besides, the log fold change Tl+ flux in experiment [7] is 0.0233; in experiment [8], -0.0115; in experiment [9] it was 0.0138; in [10] it was -0.0205.
